Experimental findings from PubChem BioAssay (NCI) are described below.

Structures are written as SMILES. Compounds without any hit were thinned out: in the full panel of roughly 83,000, 20% have a hit.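 Testing used 96-well plates and a 48-hour single-concentration exposure. Example: -40 means 40% of the starting cells died.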 The source made the active and inactive calls. The calls were made as follows: active = growth percent below 10; inactive = the rest.

In this test the test system is HL-60(TB) leukemia. The experiment in a line: NCI-60 one-dose screen, 48 h (100 = growth as untreated, 0 = no growth, -100 = all killed). Particulars: 10 µM unless noted.
As to `C/C(=N\NC(N)=S)c1nnn(-c2ccc([N+](=O)[O-])cc2)c1C`, the growth is 105% (inactive). The same measure for `O=C(CCCCCCN1CC(=O)N2[C@@H](c3ccc(Cl)c(F)c3)c3[nH]c4ccccc4c3C[C@H]2C1=O)NO`: 85.1% (inactive); for `CC[C@]12C=CCN3CC[C@@]4(c5ccc(OC)cc5N(C)[C@H]4[C@@](O)(C(=O)OC)[C@@H]1OC(=O)CCN1CCc4ccccc4C1)[C@@H]32`: 80.4% (inactive); for `Cn1ccnc1C(=O)/C=C/c1ccc(CNC(=O)c2c(F)c(F)c(F)c(F)c2F)cc1`: 20% (inactive). As to `CC[C@H](C)[C@H]1NC(=O)[C@@H]([C@H](O)C(C)C)NC(=O)[C@@H](C)N(C)C(=O)[C@H](C)N(C)C(=O)[C@H](CC(C)C)NC(=O)[C@H](CC(C)C)N(C)C(=O)[C@H](C)N(C)C1=O`, the growth was -19.4% (active).

`C=C(C=O)[C@@H]1CC[C@]2(C)[C@H](CC=C3[C@H]4[C@@H](C)[C@H](C)CC[C@]4(C(=O)OC)CC[C@]32C)[C@@]1(C)CCC#N`: the growth was -25.2% (active).

Take `NS(=O)(=O)c1cccc(Nc2nc(SCC(=O)c3ccc(Br)cc3)nc3ccccc23)c1`: the growth was 79.1% (inactive).

As for `CNC(=O)c1cc(Oc2ccc3nc(NC(=O)c4cc(C)cc(C)c4)sc3c2)ccn1`, the growth is 70.4% (inactive).

As to `NC(N)=Nc1ccc(Oc2cccc(Nc3ccc(Br)c(C(F)(F)F)c3)c2)cc1`, the growth was -50.3% (active). The same measure for `COc1cc2nc(Cl)nc(Nc3cccc(C4=Nc5c(N)nc(N)nc5NC(c5ccc6c(c5)OCO6)C4)c3)c2cc1OC` (stereo not given): 68.4% (inactive); for `Cc1ccc(S(=O)(=O)NCCCNc2nccc(-c3[nH]c(-c4ccccc4)nc3-c3ccc(F)c(O)c3)n2)cc1`: 82.4% (inactive); for `O=S(=O)(Nc1ccc(C2CC2)cc1)c1ccc(-c2cnc(C3CC3)o2)cc1`: 38.9% (inactive).

Consider `Cc1ccc(C2=Nn3c(nnc3-c3ccccc3)SC2)cc1`, for which the growth was 7.74% (active). Under `C/C(=C(\c1ccc(O)cc1)c1ccc(OCCN2CCCCCC2)cc1)c1ccc(Cl)cc1` stands -49.2% (active); under `CCOC(=O)C1=NNC(c2ccc(Cl)cc2)C1C(=O)N1C(=S)NC(=O)C1CC(C)C` (stereo not given), 106% (inactive); under `N#Cc1nc(-c2ccccc2)oc1N1CCC(CO)C1` (stereo not given), 107% (inactive). The same measure for `O=[N+]([O-])c1ccc(-c2nnc(SCc3ccc(O)c4ncccc34)o2)cc1`: 13.7% (inactive). Under `CC1(C)CC[C@]2(C(=O)O)CC[C@]3(C)C(=CC[C@@H]4[C@@]5(C)CC[C@H](NOCCCN)C(C)(C)[C@@H]5CC[C@]43C)[C@@H]2C1` stands 20.2% (inactive). Regarding `COc1ccc(C(=NNS(=O)(=O)c2ccc(C)cc2)c2ccccc2)cc1OC`, the growth is 96.9% (inactive). `CCCCCCCCCCCC(=O)NC(C)(C)C(=O)N1CCCC1C(=O)NC(C)(C)C(=O)NC(C)(C)C(=O)N1CCCC1C(=O)NC(C)(C)C(=O)NC(C)(C)C(=O)N1CCCC1C(=O)NC(C)C(=O)NCCC(=O)NC(C)C(=O)NC(C)(C)C(=O)NC(C)(C)C(=O)NC(C)(C)C(=O)NCCC(=O)NC(C)(C)C(=O)NC(C)(C)C(=O)NC(C)(C)C(=O)NC(C)C(=O)NCCC(=O)O` (stereo not given): the growth was -66.3% (active). The same measure for `O=c1c2cc(-c3ccc(F)cc3F)ccc2n(Nc2ccccc2)c(=O)n1-c1cccc(C(F)(F)F)c1`: -45.5% (active); for `CCOc1cccc(/C(N)=N/C(N)=N/c2nc3ccccc3s2)c1`: 72.2% (inactive); for `C=C(C)[C@@H]1CC[C@]2(COS(C)(=O)=O)CC[C@]3(C)[C@H](CC[C@@H]4[C@@]5(C)CCCNC(C)(C)[C@@H]5CC[C@]43C)[C@@H]12`: 34.1% (inactive). Turning to `O=C(CN1C(=O)S/C(=C\c2ccccc2)C1=O)Nc1ccc(C(=O)/C=C/c2cc3ccccc3nc2Cl)cc1`, the growth is 80.2% (inactive).

Consider `c1cc(-c2nc3ccc4[nH]ncc4c3c3c2CCCC3)[nH]n1`, for which the growth is 80.8% (inactive).

Consider `CNC(=O)c1cc(-c2ccc(NC(=S)Nc3cc(C(F)(F)F)cc(C(F)(F)F)c3)cc2)nc2cccnc12`, for which the growth was 121% (inactive).

Take `Clc1ccc(-c2csc(N/N=C/c3nc4ccccc4n3C3CC3)n2)cc1`: the growth is 107% (inactive). `O=C(Nc1nc2ccc([N+](=O)[O-])cc2s1)Nc1ccccc1Br`: the growth was 37.1% (inactive). Under `CCOC(=O)C(=O)Nc1ccc2c(ccn2C(=O)c2cccc(F)c2)c1` stands 99.2% (inactive). The same measure for `C#CCOc1ccc(C(Nc2cc(Cl)ccc2Cl)c2nnnn2C2CCCCC2)cc1` (stereo not given): 88.4% (inactive).
